Source: PubChem (Johns Hopkins Ion Channel Center)
Compounds with a hit are over-represented: about 1.6% of the library has one in this group of screens.
KCNQ2 pot – potentiators of rat KCNQ2 potassium channel | B-score at 10 µM | Potassium voltage-gated channel subfamily KQT member 2 (Rattus norvegicus), O88943 | AID 2239, 2010 | CHO-K1 KCNQ2, FluxOR thallium flux fluorescence; active compounds read high | actives 0.54% (n = 310,000);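 active = fluorescence ratio B-score at least 3 SD of library B-scores, with initial fluorescence B-score within 3 of them, cut at about 5.3 in these data; same plate scores as AID 2156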;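 also: B-score of peak minus minimum over baseline fluorescence ratio after K+ and Tl+ stimulus; positive B-score means potentiation of KCNQ2 with more thallium influx and brighter signal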
KCNQ2 block – rat KCNQ2 potassium channel inhibitors, primary screen, cell-based, CHO-K1, FluxOR thallium flux, B-score | Potassium voltage-gated channel subfamily KQT member 2 (Rattus norvegicus), O88943 | 20 min; active compounds read low | B-score at 10 µM | actives 1.1% (n = 310,000);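 active = fluorescence ratio B-score at most minus 3 library SDs, with starting brightness B-score within 2 library SDs, cut at about -5.5 in these data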
Kir21 conf inh – mouse Kir2.1 channel blockers, retest, confirmation, cell-based, FluxOR thallium flux, duplicate; shares compounds with KCNQ2 pot; Kir2.1-expressing cells, FluxOR thallium flux fluorescence; active compounds read low; Tl flux remaining, % of negative control (active compounds read low), % at 10 µM; actives 41% (n = 2,300); AID 2032, 2009;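 active = Primary-screen hit whose thallium flux fell at least 3 control SD below untreated wells in both duplicates, with normal baseline fluorescence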
HEK293 ctr – parental HEK293 activity in Kir2.1 inhibitor counter-screen | shares compounds with KCNQ2 pot | parental HEK293 cells, FluxOR thallium flux fluorescence; 0% = unstimulated blank wells | FluxOR signal as % of negative control (100 = no effect), % at 10 µM | actives 19% (n = 2,300) | AID 2105;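 active = dye signal at least 3 control SD above or below untreated wells in both duplicates, raw fluorescence within 3, either direction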;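 also: percent is based on the flux ratio of peak minus minimum fluorescence over baseline F0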
CHO-K1 ctr – nonspecific thallium flux increase in parental CHO-K1, confirmation, counter-screen for KCNQ2 potentiator project, cell-based, FluxOR thallium flux, duplicate | shares compounds with KCNQ2 pot | parental CHO-K1 cells, FluxOR thallium flux fluorescence; zero = vehicle mean+3SD, 100% = vehicle-minus-blank window | activity increase over 3SD of controls, % at 10 µM | actives 43% (n = 1,200) | AID 2282, 2010;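 active = signal rise of at least 3 SD above the untreated control mean, in both duplicate wells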;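 also: counter screen of KCNQ2 potentiator hits so any rise reflects channel-independent effects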
KCNQ1 sel pot – human KCNQ1 channel potentiation off-target, confirmation, selectivity assay for KCNQ2 potentiator project, cell-based, CHO, FluxOR thallium flux; shares compounds with KCNQ2 pot; CHO KCNQ1 stable, FluxOR thallium flux fluorescence; beyond 3SD, as % of vehicle-control signal; activation over 3SD threshold, % at 10 µM; actives 28% (n = 1,200); AID 2283, 2010;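 active = fluorescence ratio rise of at least 3 SD of vehicle wells above their mean, in both replicate wells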
Target sequence (P51787 whole entry, looked up): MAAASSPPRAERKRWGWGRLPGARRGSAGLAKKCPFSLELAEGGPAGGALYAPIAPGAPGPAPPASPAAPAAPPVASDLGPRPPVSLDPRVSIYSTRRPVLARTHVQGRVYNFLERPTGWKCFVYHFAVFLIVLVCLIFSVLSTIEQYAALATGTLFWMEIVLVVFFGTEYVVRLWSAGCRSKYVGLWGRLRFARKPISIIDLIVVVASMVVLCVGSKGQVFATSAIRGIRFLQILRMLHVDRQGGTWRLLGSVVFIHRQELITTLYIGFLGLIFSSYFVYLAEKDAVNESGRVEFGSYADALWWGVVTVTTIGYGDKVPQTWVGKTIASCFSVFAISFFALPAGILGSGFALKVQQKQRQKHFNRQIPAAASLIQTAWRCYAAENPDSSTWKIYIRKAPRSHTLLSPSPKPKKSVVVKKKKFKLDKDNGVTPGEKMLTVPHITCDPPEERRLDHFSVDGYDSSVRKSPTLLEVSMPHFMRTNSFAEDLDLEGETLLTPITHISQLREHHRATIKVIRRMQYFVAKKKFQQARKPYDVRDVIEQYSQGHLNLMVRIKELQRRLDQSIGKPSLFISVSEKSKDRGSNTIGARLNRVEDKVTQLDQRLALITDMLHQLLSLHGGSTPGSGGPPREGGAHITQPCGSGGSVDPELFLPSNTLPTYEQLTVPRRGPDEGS
KCNQ2 pot confirm – rat KCNQ2 channel potentiators, confirmation, cell-based, CHO, FluxOR thallium flux, duplicate | shares compounds with KCNQ2 pot | CHO-KCNQ2 cells, FluxOR thallium flux fluorescence | potentiation, less the hit threshold, % at 10 µM | actives 68% (n = 1,200) | AID 2287, 2010;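 active = fluorescence ratio rising 3 SD or more over the vehicle control mean in both replicates, plus primary screen hit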;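 also: peak minus minimum thallium fluorescence divided by baseline after K/Tl stimulus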
Kir21 spec – mouse Kir2.1 channel activation off-target, confirmation, selectivity assay for KCNQ2 potentiator project, cell-based, HEK293, FluxOR thallium flux; shares compounds with KCNQ2 pot; HEK293 Kir2.1, FluxOR thallium flux fluorescence; activity over 3SD threshold, % at 10 µM; actives 2% (n = 1,200);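 active = fluorescence ratio rise of at least 3 SD above the vehicle-control mean, seen in both replicates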
KCNQ2 W236L pot – potentiators of retigabine-insensitive KCNQ2 W236L, mechanism study for KCNQ2 potentiator project, cell-based, rat KCNQ2 W236L, CHO, automated patch clamp | current increase over 3SD of negative controls (%), active compounds read high, % at 25 µM | shares compounds with KCNQ2 pot | automated patch clamp current | actives 10% (n = 940);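 active = current increase at least 3 SD of the untreated controls above them in both duplicate recordings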
Large screens that a line does not name were inactive (follow-up assays come after a bar, where shown).

CCCn1nc([N+](=O)[O-])c(C(C#N)c2nc3ccccc3o2)c(Cl)c1=O (centres undefined)	none (no result: KCNQ2 pot)
Cc1ccc(S(=O)(=O)NCc2ccccc2)cc1C(=O)NCC(C)(C)N1CCOCC1	none (no result: KCNQ2 pot)
CCOC(=O)C1(Cc2ccccc2)CCCN(Cc2ccc(OCCO)cc2)C1 (centres undefined)	none
Nc1cc(=O)[nH]c(SCC(=O)N2CCCCC2)n1	none (no result: KCNQ2 pot)
Cc1cccc(OCCCn2c(=O)sc3ccccc32)c1	none (no result: KCNQ2 pot)
COc1cccc(C(=O)Nc2cc(C)nn2-c2ccccc2)c1OC	none
Cc1ccc(C2N(c3ccc(Cl)cc3)C(=O)N3CCCN23)cc1 (centres undefined)	none (no result: KCNQ2 pot)
COc1cccc(NC(=O)NC(C)C2CC3CCC2C3)c1 (centres undefined)	KCNQ2 pot 12 | Kir21 conf inh inactive | HEK293 ctr inactive | CHO-K1 ctr inactive | KCNQ1 sel pot inactive | KCNQ2 pot confirm inactive | Kir21 spec inactive | KCNQ2 W236L pot inactive
O=C(NC(=S)Nc1cccc2c(O)cccc12)c1ccco1	none
CC(C)COc1cccc(-c2cc(C(=O)N/N=C/c3ccncc3)c3ccccc3n2)c1	none (no result: KCNQ2 pot)
Cc1ccc2c(c1)-c1c(cnn1CC(=O)O)CO2	none (no result: KCNQ2 pot)
CCc1cc(CNC(=O)C2CCC(=O)N(CCc3cccc(F)c3)C2)on1 (centres undefined)	none (no result: KCNQ2 pot)
COc1ccc(S(=O)(=O)NCc2ccc(C(=O)NCCCN3CC(C)CC(C)C3)cc2)cc1 (centres undefined)	none (no result: KCNQ2 pot)
O=C(NC(=S)Nc1ccccc1Cl)c1ccco1	KCNQ2 pot 11 | Kir21 conf inh inactive | HEK293 ctr 154% | CHO-K1 ctr inactive | KCNQ1 sel pot inactive | KCNQ2 pot confirm 4.7 | Kir21 spec inactive | KCNQ2 W236L pot inactive
CCc1ccc(S(=O)(=O)Nc2cc3c(cc2C)n(C)c(=O)n3C)cc1	none (no result: KCNQ2 pot)
Cc1ccc(C)c(NS(=O)(=O)c2ccc3[nH]c(=O)oc3c2)c1	none (no result: KCNQ2 pot)
COc1ccc(CNc2nc(-c3cccnc3)nn2C(=O)C(C)C)cc1	none
CCN(CC)C(=S)SCC(=O)Nc1ccc(F)cc1	KCNQ2 pot 6.4 | Kir21 conf inh inactive | HEK293 ctr inactive | CHO-K1 ctr inactive | KCNQ1 sel pot inactive | KCNQ2 pot confirm 3.2 | Kir21 spec inactive | KCNQ2 W236L pot inactive
O=C(CSc1nc(-c2ccco2)cc(C(F)(F)F)n1)N1CCN(c2cccc(Cl)c2)CC1	KCNQ2 pot 7.9 | Kir21 conf inh inactive | HEK293 ctr 76% | CHO-K1 ctr 15 | KCNQ1 sel pot 60 | KCNQ2 pot confirm inactive | Kir21 spec inactive
CCC(C)NCCOCCOc1ccccc1-c1ccccc1 (centres undefined)	none (no result: KCNQ2 pot) | Kir21 conf inh 44% | HEK293 ctr inactive
Cc1ccc(C(=O)NC2(O)C(=O)c3ccccc3C2=O)cc1C	KCNQ2 pot 5.69 | Kir21 conf inh inactive | HEK293 ctr inactive | CHO-K1 ctr inactive | KCNQ1 sel pot inactive | KCNQ2 pot confirm inactive | Kir21 spec inactive | KCNQ2 W236L pot 21.6%
O=C(NNc1ccc([N+](=O)[O-])cc1)C1CC2CCCC(C1)C2=O (centres undefined)	none
CC(=O)c1ccc(S(=O)(=O)N(C)CC(=O)NCC2CCCCC2)cc1	none (no result: KCNQ2 pot)
CCCc1cc(C(=O)N2CCCN(C)CC2)cs1	none
CCC1(CC)Cc2ccccc2-c2nc(-c3ccccc3)oc(=O)c21	none (no result: KCNQ2 pot)
CCOc1ccc(-n2cc(-c3ccccc3)c3c(=O)[nH]cnc32)cc1	none
CCn1c(SC(C)C(=O)O)nc2sc3c(c2c1=O)CCC3 (centres undefined)	KCNQ2 pot 8.7 | Kir21 conf inh inactive | HEK293 ctr 205.0% | CHO-K1 ctr 5.3 | KCNQ1 sel pot inactive | KCNQ2 pot confirm 0.7 | Kir21 spec inactive | KCNQ2 W236L pot inactive
CC1CC(C)CN(C(=O)C(NS(=O)(=O)c2ccc(Br)s2)c2ccccc2)C1 (centres undefined)	none (no result: KCNQ2 pot)
O=C(Cc1ccc(Br)cc1)NCCc1ccc(F)cc1	none
CC(C)(Oc1ccc(Cl)cc1)C(=O)OCC(=O)NCCc1ccccc1	none | Kir21 conf inh 62% | HEK293 ctr inactive
COCC(=O)O[C@]1(CCN(C)CCCc2nc3ccccc3[nH]2)CCc2cc(F)ccc2[C@@H]1C(C)C	none (no result: KCNQ2 pot) | Kir21 conf inh 31.0% | HEK293 ctr inactive
Cc1ccc(C)c(OCCC(=O)OCC(=O)Nc2cccc(S(=O)(=O)N3CCCC3)c2)c1	none
COc1cccc(CNS(=O)(=O)c2c(C)[nH]c(C)c2C(=O)N2CCCC2)c1	none (no result: KCNQ2 pot)
CCN1CCc2c(C#N)c(NCc3ccccc3)nc(N(CC)CC)c2C1	KCNQ2 pot 9.13 | Kir21 conf inh inactive | HEK293 ctr inactive | CHO-K1 ctr inactive | KCNQ1 sel pot inactive | KCNQ2 pot confirm 31.4 | Kir21 spec inactive | KCNQ2 W236L pot inactive
O=C(O)c1cccc(NC2=C(Cl)C(=O)c3ccccc3C2=O)c1	KCNQ2 block -7.64 | Kir21 conf inh 37.5% | HEK293 ctr inactive
CCCOc1cccc(-c2cc(C(=O)N/N=C/c3ccccn3)c3ccccc3n2)c1	KCNQ2 pot 5.5 | Kir21 conf inh inactive | HEK293 ctr inactive | CHO-K1 ctr inactive | KCNQ1 sel pot inactive | KCNQ2 pot confirm inactive | Kir21 spec inactive
COc1cc(CNc2ccc(NC(C)=O)cc2)ccc1OCc1ccccc1C	KCNQ2 pot 5.5 | Kir21 conf inh inactive | HEK293 ctr inactive | CHO-K1 ctr inactive | KCNQ1 sel pot inactive | KCNQ2 pot confirm inactive | Kir21 spec inactive
COc1ccc(CC(=O)Nc2nc(C(C)(C)C)cs2)cc1	none (no result: KCNQ2 pot) | Kir21 conf inh 30% | HEK293 ctr inactive
CC(C)Oc1ccc(N2CC(C(=O)NC3=NCCS3)CC2=O)cc1 (centres undefined)	none
CC(Sc1nnc2ccccn12)C(=O)NCc1ccc2c(c1)OCO2 (centres undefined)	none (no result: KCNQ2 pot)
C=CCNC(=S)Nc1sc2c(c1C(=O)OCC)CC(C(C)C)OC2 (centres undefined)	KCNQ2 pot 8.75 | Kir21 conf inh inactive | HEK293 ctr 197.0% | CHO-K1 ctr 22.2 | KCNQ1 sel pot 84.0 | KCNQ2 pot confirm 13.6 | Kir21 spec inactive | KCNQ2 W236L pot inactive
